According to PubChem BioAssay:
Active and inactive are the calls of the source.

Key:
[1] = tested on: Plasmodium falciparum Sir2 (PF13_0152, Sir2A); test: pfSir2 binders on small-molecule microarrays, primary screen, biochemical, small-molecule microarray, 635 nm fluorescence (AID 1098); settings: small-molecule microarray binding, fluorescence 635 nm; higher = more signal;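 also: score merges spot fluorescence intensity with its signal-to-noise ratio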
[2] = small-molecule microarray binders of probe aDKK1, primary screen, biochemical, biotinylated probe, 635/667 nm fluorescence (AID 1099); settings: higher = more signal;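 also: score merges 667nm spot fluorescence with signal to noise across triplicate slides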
[3] = small-molecule microarray binders of probe aCHRDL2, primary screen, biochemical, biotinylated probe, 635/667 nm fluorescence (AID 1100); settings: higher = more signal
[4] = splicing luciferase reporter signal modulators, primary screen, spliceosome inhibition project, cell-based, HEK293, splice +/- reporter (AID 1101); settings: luminescence, 24 h, higher = more signal, called active from +8 up or from −8 down;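 also: HEK293 cells carrying a splicing-competent luciferase reporter gene; test concentration not given here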
[5] = target: Fibroblast growth factor 10 (Homo sapiens) (UniProt O15520); test: FGF10 binders on small-molecule microarrays, primary screen, biochemical, small-molecule microarray, 635 nm fluorescence (AID 1102); settings: FGF10 binding, fluorescence 635 nm, higher = more signal
Fibroblast growth factor 10 (Homo sapiens), sequence (O15520 whole entry, looked up): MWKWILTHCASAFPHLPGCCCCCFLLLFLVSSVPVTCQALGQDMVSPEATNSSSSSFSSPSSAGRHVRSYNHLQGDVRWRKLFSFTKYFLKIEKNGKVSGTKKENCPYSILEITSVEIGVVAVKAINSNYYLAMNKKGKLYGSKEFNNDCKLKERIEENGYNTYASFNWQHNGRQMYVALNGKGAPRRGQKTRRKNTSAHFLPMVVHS

[6] = tested on: glycogen synthase kinase-3 (GSK3A per assay name; protocol says GSK3B); test: GSK3 binders on small-molecule microarrays, primary screen, biochemical, small-molecule microarray, 635 nm fluorescence, GSK3A (AID 1103); settings: small-molecule microarray binding, fluorescence 635 nm; higher = more signal; also: the record names both GSK3A and GSK3B
[7] = target: Epidermal growth factor receptor (Homo sapiens) (UniProt P00533); test: EGFR binders on small-molecule microarrays, primary screen, biochemical, small-molecule microarray, 635 nm fluorescence (AID 1104); settings: EGFR binding, higher = more signal;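 also: score merges 667 nm emission intensity with spot signal to noise over triplicate slides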
Epidermal growth factor receptor (Homo sapiens), sequence (P00533 whole entry, looked up): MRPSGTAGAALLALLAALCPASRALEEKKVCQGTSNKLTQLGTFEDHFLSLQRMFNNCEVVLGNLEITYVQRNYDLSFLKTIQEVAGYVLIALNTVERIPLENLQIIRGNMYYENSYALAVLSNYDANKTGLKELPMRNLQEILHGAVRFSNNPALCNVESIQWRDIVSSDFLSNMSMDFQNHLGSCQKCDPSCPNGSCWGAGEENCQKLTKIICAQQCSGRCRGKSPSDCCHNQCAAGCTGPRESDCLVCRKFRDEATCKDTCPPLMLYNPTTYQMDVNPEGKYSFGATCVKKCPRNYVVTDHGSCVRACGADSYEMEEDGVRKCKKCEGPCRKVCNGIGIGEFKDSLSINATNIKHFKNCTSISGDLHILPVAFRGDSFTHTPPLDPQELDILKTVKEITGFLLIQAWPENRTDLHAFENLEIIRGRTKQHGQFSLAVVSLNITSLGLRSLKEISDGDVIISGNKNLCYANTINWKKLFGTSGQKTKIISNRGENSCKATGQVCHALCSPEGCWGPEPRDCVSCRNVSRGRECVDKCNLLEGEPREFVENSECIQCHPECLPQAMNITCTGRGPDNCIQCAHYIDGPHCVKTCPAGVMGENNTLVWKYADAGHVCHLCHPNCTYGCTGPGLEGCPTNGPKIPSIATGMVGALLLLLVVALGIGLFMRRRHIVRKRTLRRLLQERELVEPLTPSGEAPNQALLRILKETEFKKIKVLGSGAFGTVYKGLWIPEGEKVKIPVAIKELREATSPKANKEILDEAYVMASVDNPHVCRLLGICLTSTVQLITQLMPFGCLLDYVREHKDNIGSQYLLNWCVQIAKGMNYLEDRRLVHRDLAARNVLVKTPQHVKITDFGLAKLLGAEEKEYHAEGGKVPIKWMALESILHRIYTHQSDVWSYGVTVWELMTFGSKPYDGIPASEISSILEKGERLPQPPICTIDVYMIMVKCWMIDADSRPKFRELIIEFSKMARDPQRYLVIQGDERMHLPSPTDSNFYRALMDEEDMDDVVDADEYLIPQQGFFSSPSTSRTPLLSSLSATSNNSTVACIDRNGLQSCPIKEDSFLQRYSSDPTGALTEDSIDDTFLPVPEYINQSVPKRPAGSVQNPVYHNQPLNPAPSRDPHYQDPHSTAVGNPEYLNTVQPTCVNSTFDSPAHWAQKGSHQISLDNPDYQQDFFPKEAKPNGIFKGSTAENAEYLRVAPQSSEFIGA

[8] = target: Follistatin-related protein 3 (Homo sapiens) (UniProt O95633); test: FSTL3 binders on small-molecule microarrays, primary screen, biochemical, small-molecule microarray, 635 nm fluorescence (AID 1105); settings: FSTL3 binding, higher = more signal;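 also: score merges emission near 667 nm and signal to noise per printed spot across three slides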
Follistatin-related protein 3 (Homo sapiens), sequence (O95633 whole entry, looked up): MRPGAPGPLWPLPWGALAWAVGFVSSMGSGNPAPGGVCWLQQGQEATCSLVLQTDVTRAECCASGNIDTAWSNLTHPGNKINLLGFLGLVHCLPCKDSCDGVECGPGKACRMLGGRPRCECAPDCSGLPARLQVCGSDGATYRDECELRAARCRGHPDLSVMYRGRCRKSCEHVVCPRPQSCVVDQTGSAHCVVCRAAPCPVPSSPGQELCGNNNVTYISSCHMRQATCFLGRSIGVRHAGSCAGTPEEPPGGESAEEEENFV

[9] = target: Dickkopf-related protein 1 (Homo sapiens) (UniProt O94907); test: DKK1 binders on small-molecule microarrays, primary screen, biochemical, small-molecule microarray, 635 nm fluorescence scan (AID 1106); settings: DKK1 binding, higher = more signal;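 also: score merges emission near 667 nm with signal to noise over three replicate slides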
Dickkopf-related protein 1 (Homo sapiens), sequence (O94907 whole entry, looked up): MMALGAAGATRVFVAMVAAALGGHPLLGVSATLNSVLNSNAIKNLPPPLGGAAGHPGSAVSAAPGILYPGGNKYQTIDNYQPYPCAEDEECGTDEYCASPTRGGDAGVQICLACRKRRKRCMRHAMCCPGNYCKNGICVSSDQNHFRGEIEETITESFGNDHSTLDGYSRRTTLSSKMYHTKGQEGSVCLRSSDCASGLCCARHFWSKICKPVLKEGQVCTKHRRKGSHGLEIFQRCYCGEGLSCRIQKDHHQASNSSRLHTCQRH

[10] = tested on: Inhibin beta A chain (activin A); test: INHBA (activin A) binders on microarrays, primary screen, biochemical, small-molecule microarray, 635 nm fluorescence scan (AID 1107); settings: small-molecule microarray binding, higher = more signal;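 also: mouse activin A protein probed at 4.33 µg/mL on printed slides; score merges bound-protein fluorescence near 667 nm with spot signal-to-noise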
[11] = tested on: Human papillomavirus type 1a protein E7 (residues 44-93); test: HPV1a E7 fragment binders on microarrays, primary screen, biochemical, small-molecule microarray, residues 44-93, 635 nm fluorescence (AID 1108); settings: small-molecule microarray binding, fluorescence 635 nm; higher = more signal;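 also: E7 fragment applied at 1 µg/mL in TBST for 1 h at 4 C; score combines spot fluorescence with its signal to noise ratio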
[12] = modulators of HCV replicon luciferase signal, primary screen, HCV replication inhibitor project, Huh7 cells, luciferase reporter (AID 1109); settings: 48 h, higher = more signal;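 also: huh7 hepatoma cells harbouring a luciferase neomycin HCV replicon reporter; luciferase luminescence as measure of HCV replicon replication; test concentration not given here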
[13] = target: Left-right determination factor 2 (Homo sapiens) (UniProt O00292); test: LEFTY2 binders on small-molecule microarrays, primary screen, biochemical, small-molecule microarray, 635 nm fluorescence scan (AID 1110); settings: LEFTY2 binding, higher = more signal
Left-right determination factor 2 (Homo sapiens), sequence (O00292 whole entry, looked up): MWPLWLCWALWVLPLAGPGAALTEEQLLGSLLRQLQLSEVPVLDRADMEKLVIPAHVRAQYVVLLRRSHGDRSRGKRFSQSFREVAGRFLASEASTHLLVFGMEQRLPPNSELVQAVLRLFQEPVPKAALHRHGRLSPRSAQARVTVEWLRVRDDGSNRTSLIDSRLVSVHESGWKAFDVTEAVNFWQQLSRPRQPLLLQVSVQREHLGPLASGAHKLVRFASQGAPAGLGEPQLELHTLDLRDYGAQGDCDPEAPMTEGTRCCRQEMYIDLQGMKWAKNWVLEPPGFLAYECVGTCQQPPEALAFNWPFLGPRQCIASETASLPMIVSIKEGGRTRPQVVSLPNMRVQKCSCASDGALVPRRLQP

[14] = target: Calmodulin-1 (Homo sapiens) (UniProt P0DP23); test: CALM1 binders on microarrays, EGTA buffer, profiling panel, biochemical, small-molecule microarray, Cy5-labelled CALM1 (AID 1111); settings: Cy5-CALM1 binding fluorescence, higher = more signal;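 also: labelled calmodulin applied in Tris saline Tween buffer holding calcium plus EGTA and DTT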
[15] = target: Calmodulin-1 (Homo sapiens) (UniProt P0DP23); test: calcium-bound CALM1 binders on microarrays, profiling panel, artefact control for SMM control-protein annotation, biochemical, small-molecule microarray, Cy5-labelled CALM1, plus calcium (AID 1112); settings: Cy5-CALM1 binding fluorescence, higher = more signal;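 also: score merges spot fluorescence with signal to noise from triplicate slides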
[16] = small-molecule microarray binders of probe aWnt5a, primary screen, biochemical, biotinylated probe, 635/667 nm fluorescence (AID 1113); settings: higher = more signal;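 also: score merges 667 nm fluorescence intensity with signal-to-noise per printed feature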
[17] = small-molecule microarray binders of probe aShh, primary screen, biochemical, biotinylated probe, 635/667 nm fluorescence (AID 1114); settings: higher = more signal;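 also: probe is biotin-labelled aShh protein from a stem cell growth factor screen; measures binding of labelled protein to compounds printed on the slide; score merges feature fluorescence at 667 nm with signal-to-noise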
[18] = small-molecule microarray binders of probe aNog, primary screen, biochemical, biotinylated probe, 635/667 nm fluorescence (AID 1115); settings: higher = more signal;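 also: probe is biotinylated aNog protein used at 0.15 µg/mL for 1 h at 4 C; z-score combines 667 nm fluorescence of each spot with its signal to noise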
[19] = target: Torsin-1A-interacting protein 1 (Homo sapiens) (UniProt Q5JTV8); test: LAP1 binders from COS7 cell lysate, primary screen, small-molecule microarray, 635/667 nm fluorescence (AID 1116); settings: COS7-hLAP1 lysate binding, 635 nm fluorescence, higher = more signal
Torsin-1A-interacting protein 1 (Homo sapiens), sequence (Q5JTV8 whole entry, looked up): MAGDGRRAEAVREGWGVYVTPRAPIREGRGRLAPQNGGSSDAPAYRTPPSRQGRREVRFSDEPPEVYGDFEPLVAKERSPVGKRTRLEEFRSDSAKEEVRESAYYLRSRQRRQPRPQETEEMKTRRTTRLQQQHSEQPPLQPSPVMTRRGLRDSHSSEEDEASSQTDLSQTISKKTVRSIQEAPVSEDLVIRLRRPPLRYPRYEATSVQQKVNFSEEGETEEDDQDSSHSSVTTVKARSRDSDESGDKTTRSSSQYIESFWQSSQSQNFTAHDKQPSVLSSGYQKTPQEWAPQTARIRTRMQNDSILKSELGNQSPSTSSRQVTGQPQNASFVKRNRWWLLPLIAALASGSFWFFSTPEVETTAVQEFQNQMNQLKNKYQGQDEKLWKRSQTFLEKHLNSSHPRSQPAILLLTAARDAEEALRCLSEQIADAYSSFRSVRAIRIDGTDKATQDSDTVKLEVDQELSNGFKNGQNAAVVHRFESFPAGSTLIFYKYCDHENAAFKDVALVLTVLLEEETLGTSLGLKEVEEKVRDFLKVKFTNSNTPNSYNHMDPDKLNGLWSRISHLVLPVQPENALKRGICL

[20] = target: Alpha-bungarotoxin (Bungarus multicinctus) (UniProt P60615); test: alpha-bungarotoxin binders on microarray, profiling panel, artefact control for SMM control protein annotation, biochemical, small-molecule microarray, Alexa647 label, 635/667 nm fluorescence (AID 1117); settings: alpha-BTX-A647 binding fluorescence, higher = more signal
Alpha-bungarotoxin (Bungarus multicinctus), sequence (P60615 whole entry, looked up): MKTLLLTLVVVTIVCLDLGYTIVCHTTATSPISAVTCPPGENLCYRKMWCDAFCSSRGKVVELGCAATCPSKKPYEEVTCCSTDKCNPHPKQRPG

| SMILES | composite z-score [1] | composite z-score [2] | composite z-score [3] | z-score [4] | composite z-score [5] | composite z-score [6] | composite z-score [7] | composite z-score [8] | composite z-score [9] | composite z-score [10] | composite z-score [11] | z-score [12] | composite z-score [13] | composite z-score [14] | composite z-score [15] | composite z-score [16] | composite z-score [17] | composite z-score [18] | composite z-score [19] | composite z-score [20] |
| --- | --- | --- | --- | --- | --- | --- | --- | --- | --- | --- | --- | --- | --- | --- | --- | --- | --- | --- | --- | --- |
| CN1C(=O)C2C=CC(C(O)c3ccco3)N(Nc3ccccc3)C2C1=O (stereo not given) | 0.307 | 0.44 | 0.338 | 0.883 (inactive) | 0.953 | 0.386 | 0.466 | 0.523 | 0.519 | 1.16 | 0.282 | 0.0751 | 0.232 | -0.276 | -0.833 | -0.0192 | 0.199 | -0.165 | 0.272 | 0.35 |
| COC(=O)[C@@]1(CCS(=O)(=O)c2ccccc2)N=C(c2ccc(OCCCO)cc2)O[C@H]1c1ccccc1CN=[N+]=[N-] | 1.21 | 1.11 | 1.2 | 0.362 (inactive) | 0.336 | 1.24 | 0.143 | 1.01 | -0.0332 | 0.799 | 0.797 | -2.38 | -0.343 | 1.72 | 0.373 | -0.0539 | 0.0469 | 0.647 | 1.13 | 0.829 |
| Cc1ccc([C@@H]2C[C@@H](Sc3ccccc3)[C@H](C(=O)O)CN2S(=O)(=O)c2ccc(C)cc2)cc1 | 1.31 | 0.055 | 0.874 | -0.521 (inactive) | 1.37 | 1.34 | 0.271 | 0.968 | -0.0594 | 0.289 | 1.47 | -0.733 | 0.0973 | 1.66 | 0.481 | 0.0219 | 0.408 | 1.55 | 1.17 | 1.69 |
| CN1C(=O)C2C=CC(C(O)C3CC=CCC3)N(N(c3ccccc3)c3ccccc3)C2C1=O (stereo not given) | 0.206 | 0.244 | 0.944 | 0.773 (inactive) | -0.291 | -1.64 | 0.664 | 0.184 | 0.175 | 1.87 | -1.02 | -0.155 | 0.411 | -0.549 | -0.75 | 0.027 | -0.0322 | -0.0446 | 0.533 | 0.141 |
| O=C(N1CCCCC1)[C@]1(Cc2ccccc2)N=C(c2ccc(OCCCO)cc2)O[C@@H]1c1ccccc1 | 1.05 | 0.887 | 1.08 | -0.555 (inactive) | 0.956 | 0.669 | -0.394 | 0.512 | -0.474 | 0.99 | 1.42 | -3.4 | 0.0931 | 1.48 | 0.516 | 0.0744 | 0.446 | 0.85 | 0.252 | 0.977 |
| COc1cc2c(cc1OC)CN(C(=O)[C@H]1[C@@H]3C(=O)O[C@@H](c4ccccc4)[C@@H](c4ccccc4)N3[C@@H](c3ccc(O)cc3)[C@]13C(=O)Nc1ccccc13)CC2 | 1.23 | -0.0009 | -0.123 | -0.0299 (inactive) | 0.708 | 0.691 | -0.0502 | -0.276 | -0.198 | -0.188 | 1.46 | -2.54 | 0.0835 | 0.92 | 0.427 | -0.166 | -0.0289 | 0.386 | 1.01 | 1.43 |
| COC(=O)[C@@]1(Cc2ccc(OC)cc2)[C@@H]2C(=CC(=O)[C@H]2CC(=O)C(=O)N2CCCC2)CN1C(=O)c1ccccc1 | 0.108 | 1.01 | 0.918 | -2.47 (inactive) | -0.148 | -0.573 | 0.351 | 0.0649 | -0.69 | 0.765 | -0.514 | -1.88 | -0.505 | 0.946 | 0.713 | 0.368 | 1.06 | 1.04 | 0.674 | 0.15 |
| COc1cc(C(O)C2C=CC3C(=O)NC(=O)C3N2Nc2ccccn2)cc(OC)c1OC (stereo not given) | 1.18 | -0.149 | 0.418 | 1.53 (inactive) | 0.12 | 0.211 | 0.635 | -0.027 | 0.336 | 0.791 | 1.04 | -0.178 | 0.0534 | -0.0338 | -0.62 | -0.128 | -0.243 | 0.416 | 0.531 | -0.0198 |
| NC(=O)N1C(=O)C2C(C1=O)C1C=C(c3ccc(CO)cc3)C2C(c2cccs2)N1Cc1cccc(OC(F)(F)F)c1 (stereo not given) | -0.148 | 0.799 | 1.02 | -1.99 (inactive) | 0.302 | -0.343 | -0.813 | 0.122 | 0.245 | 1.49 | 0.142 | -0.657 | -0.647 | 1.51 | 1.16 | 0.0573 | 0.275 | 0.596 | 1.13 | 0.611 |
| C=CCOC(=O)[C@@H]1[C@H]2C(=O)O[C@H](c3ccccc3)[C@H](c3ccccc3)N2[C@H](c2ccc(OCCOC(=O)[C@@H]3C[C@@H]4C(=O)NCC(=O)N4[C@@H]3c3ccc(O)cc3)cc2)[C@@]12C(=O)Nc1ccc(I)cc12 | 0.924 | -0.485 | -0.201 | -0.603 (inactive) | 0.912 | 1.29 | 0.715 | 1.22 | 0.82 | 0.0932 | 0.403 | -1.29 | 0.902 | 1.2 | 0.499 | -0.101 | 0.0796 | -0.175 | 1.4 | 0.872 |
| OCCCC1=CC(c2cccs2)N(Cc2cc3c(cc2Br)OCO3)CC1 (stereo not given) | 0.725 | -0.16 | 0.197 | -0.252 (inactive) | 0.21 | -0.0247 | -0.275 | -0.0688 | 0.211 | 1.01 | 0.172 | -0.807 | -0.0241 | 0.0466 | -0.16 | -0.137 | -0.0011 | -0.105 | 0.26 | 1.36 |
